Experimental data taken from ChEMBL document CHEMBL3433997, “St. Jude Leishmania screening dataset” (2016).

Tests used:
Format in all cases: functional
[1] = target: Solute carrier family 2, facilitated glucose transporter member 1 (Homo sapiens) (UniProt P11166); experiment: ST_JUDE_LEISH: Cytotoxicity at 2uM final concentration against transgenic Leishmania Mexicana promastigotes LmGLUT1 that are glucose transport deficient and complemented with the human glucose transporter GLUT1. Activity is measured by DNA content using SYBR green in vitro
Chain of Solute carrier family 2, facilitated glucose transporter member 1 (Homo sapiens) (P11166 whole entry): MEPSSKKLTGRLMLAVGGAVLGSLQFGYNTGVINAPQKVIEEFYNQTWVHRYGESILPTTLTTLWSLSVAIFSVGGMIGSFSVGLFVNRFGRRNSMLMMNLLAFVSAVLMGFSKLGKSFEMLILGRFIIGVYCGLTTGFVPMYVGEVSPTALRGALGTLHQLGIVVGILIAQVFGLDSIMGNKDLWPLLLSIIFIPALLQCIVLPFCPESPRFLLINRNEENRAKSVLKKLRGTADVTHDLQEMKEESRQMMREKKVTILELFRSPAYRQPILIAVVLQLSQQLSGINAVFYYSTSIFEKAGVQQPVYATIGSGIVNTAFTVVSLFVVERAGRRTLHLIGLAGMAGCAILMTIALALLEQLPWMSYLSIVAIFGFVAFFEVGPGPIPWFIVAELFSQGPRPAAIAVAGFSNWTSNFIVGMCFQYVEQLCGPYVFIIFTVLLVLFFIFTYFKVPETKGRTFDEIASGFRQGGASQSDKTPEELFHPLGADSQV

[2] = target: Hexose transporter 1 (Plasmodium falciparum) (UniProt O97467); experiment: ST_JUDE_LEISH: Cytotoxicity at 2uM final concentration against transgenic Leishmania Mexicana promastigotes LmPfHT that are glucose transport deficient and complemented with the Plasmodium falciparum hexose transporter. Activity is measured by DNA content using SYBR green in vitro
[3] = target: Glucose transporter (Leishmania mexicana) (UniProt O61059); experiment: ST_JUDE_LEISH: Cytotoxicity at 2uM final concentration against transgenic Leishmania Mexicana promastigotes LmGT2 that are glucose transport deficient and complemented with the L. Mexicana glucose transporter 2. Activity is measured by DNA content using SYBR green in vitro

SMILES | inhibition [1] [%] | inhibition [2] [%] | inhibition [3] [%]
COc1ccc(C(C(=O)NC2CCN(C[C@H](O)c3ccnc4ccc(OC)cc34)CC2)N2CCN(c3ccc(F)cc3)CC2)cc1 (some centres not stated) | 1.52 | 1.23 | 1.93
O=C(/C=C/c1ccc(Cl)c(Cl)c1)NCCCCCN1CCN(C(=O)Nc2cccc(F)c2)CC1 | 3.99 | 2.95 | 2.33
CN(C)c1ccc(NC(=O)Nc2ccnc3ccc(Br)cc23)cc1 | 2.25 | 3.91 | 0.43
COc1cc(NC(=O)/C=C/c2cc3ccccc3n2C)ccc1OCCN(C(C)C)C(C)C | 4.23 | 4.39 | 3.12
CCOc1cc2ncnc(Nc3cc(Cl)c(Cl)c(Cl)c3)c2cc1OCC | 0.38 | 1.95 | 1.59
O=C(Nc1ccc(-c2cccc(-c3nc4cc(F)ccc4[nH]3)c2)cc1)Nc1ccsc1 | 5.02 | 6.71 | 0.78
COc1ccc(C2CC(=O)C3=C(C2)NC(C)=C(C(=O)OC2CCCC2)C3c2ccc(O)cc2)cc1OC (configuration not stated) | -0.48 | 0.53 | 0.39
COc1ccc(CNCc2ccc(F)cc2)cc1-c1cccc(S(=O)(=O)NCCN2CCCC2)c1 | 0.82 | 0.14 | 1.01
CC1CCC(C[C@@H](C(=O)N[C@@H](CCC(=O)N2CCCCC2)C(=O)Nc2nccs2)[C@H](C(C)C)N(O)C=O)CC1 (some centres not stated) | 3.85 | 4.16 | 3.44
Oc1ccc(C=NNC(S)=Nc2cccc3ccccc23)c(O)c1 | 4.86 | 4.96 | 2.47
CCNc1cc(C)nc(Nc2ccc(NC(=O)c3c(F)cccc3Cl)cc2)n1 | 10.6 | 11 | 2.56
O=C(Nc1cccc(CN2CCCN(Cc3ccc4c(c3)OCO4)CC2)c1)c1ccc(-c2ccccc2)cc1 | 4.21 | 3.52 | 0.89
O=C(NC1CCC(CCN2Cc3ccc(Br)cc3C2)CC1)c1cccc(-c2cccnc2)c1 (configuration not stated) | 3.16 | 4.93 | -1.16
CC1(C)CCC(C)(C)c2c1ccc(C1CCN(CCCCNC(=O)c3ccc(-c4ccc(C#N)cc4)cc3)CC1)c2OCC(N)=O | 3.73 | 4.26 | 4.33
COc1ccc(-c2cc(-c3nc4cc(CN)ccc4[nH]3)c(=O)n(C)c2)cc1OC | 0.63 | 0.83 | -0.74
CNC(=O)c1ccccc1Nc1nc(Nc2ccc(N3CCN(C)CC3)nc2)ncc1C | 12 | 11.3 | 9.03
CCC(C)NS(=O)(=O)c1ccc2nc(Nc3ccc(C)c(Cl)c3)n([C@H](C)C(C)(C)C)c2c1 (some centres not stated) | 2.63 | 2.57 | 0.57
NC1CCN(c2cnn(Cc3cccc(NC(=O)Nc4ccc(-c5ccccc5)cc4)c3)c(=O)c2Cl)CC1 | 1.64 | 1.72 | 2.25
COc1ccc(N2CCN(CCCOc3ccc(NC(=O)c4cc(Cl)cc(Cl)c4)cc3)CC2)c(OC)c1 | 6.5 | 5.97 | 6.22
Cc1cccc(NC(=O)c2ccc(C(=O)NC3CCN(CC4CCCCC4)CC3)cc2)c1 | 4.08 | 7.67 | 4.8
O=C(NCCCCN1CCN(c2ccc3c(c2)CCC3)CC1)c1ccc(NC(=O)c2ccc(Cl)cc2)cc1 | 55.3 | 38.1 | 24.9
CC(C)N1CCC(N(Cc2ccc(-c3ccc(Cl)cc3)cc2)C(=O)Cn2c(CCc3cccc(F)c3F)nc(=O)c3ccccc32)CC1 | 6.02 | 5.38 | 3.03
N#Cc1cccc(C(=O)Nc2cccc(-c3ccc(C(=O)Nc4cccnc4)cc3)c2)c1 | 4.01 | 2.59 | 1.36

SMILES | inhibition [1] [%] | inhibition [2] [%] | inhibition [3] [%]
O=C(O)C[C@H](NC(=O)CCCNC(=O)c1cccc(-c2ccc(Cl)c(Cl)c2)c1)C(=O)O | -1.37 | 0.62 | 1.4
CC(=O)Nc1ncc(C(=O)Nc2cccc(-c3cccc(-c4nc5cc(C(F)(F)F)ccc5[nH]4)c3)c2)s1 | -1.12 | 0.35 | 0.3
CCN1CCC(N(Cc2ccc(-c3ccc(C(F)(F)F)cc3)cc2)C(=O)Cn2c(CCc3cccc(F)c3F)cc(=O)c3c2CCC3)CC1 | 1.27 | 0.83 | 0.64
O=C(NCc1ccccc1)Nc1cccc(-c2cccc(-c3nc4cc(C(F)(F)F)ccc4[nH]3)c2)c1 | 4.49 | 4.71 | 6.02
CCCCCC(C)C(C)c1cc(O)c2c(c1)OC(C)(C)CC2(O)c1ccnn1C (configuration not stated) | 3.29 | 3.23 | 3.24
Cc1cccc2nc(-c3ccc(-c4cccc(CN5CCN(CC6CCCN(C)C6)CC5)c4)s3)[nH]c12 (configuration not stated) | 7.18 | -3.27 | 0.69
COc1cc(Cc2cnc(N)nc2N)cc(OC)c1OCCCCCN1C(=O)c2ccccc2C1=O | 3.29 | -0.4 | 0.36
CCCNC(=O)C1Cc2c([nH]c3cc(Br)ccc23)C2(CCN(CCc3ccccc3)CC2)N1 (configuration not stated) | 2.03 | 1.9 | 1.75
Cc1nc2ccc(-c3nc4cc(N)ccc4[nH]3)cc2[nH]1 | -2.46 | 10 | 1.44
Cc1cc(=O)c(-c2ccc(Oc3ccc(Cl)cc3Cl)cc2)c(C)[nH]1 | 2.15 | 3.32 | 1.9
COc1cc(-c2ccc3c(-c4ccc(C(=O)N5CCN(C)CC5)cc4)n[nH]c3n2)cc(OC)c1OC | 0.99 | 1.78 | 5.3
Cc1ccc2[nH]c(/C=C/c3cccc4cc[nH]c34)nc2c1 | 4.9 | 4.05 | 0.48
CC1CN(c2ccc(C(=O)NCC3CC3)cc2NC(=O)OCc2ccccc2)CC(C)O1 (configuration not stated) | 0.19 | 0.86 | -0.78
CCCCn1c(Sc2ccc(C#N)c([N+](=O)[O-])c2)nnc1-c1cc(OC)cc(OC)c1 | 0.5 | 3.21 | 0.45
COC1(C)Oc2ccc3cccc([N+](=O)[O-])c3c2C1=O (configuration not stated) | 0.18 | -0.47 | -0.75
CCN(CCNC(=O)C1CCN(c2cc(-c3cccc(C)c3)ncn2)CC1)Cc1ccccc1 | 4.41 | 3.37 | 4.06
COCCN1CCC(CN(C)CC(C)(C)c2nc(-c3ccc(Cl)c(O)c3)c(-c3ccncc3)[nH]2)CC1 | 2.73 | 5.16 | 0.55
O=C(C=Cc1ccc(Cl)c(Cl)c1)NCCCCCN1CCC(CCNS(=O)(=O)c2ccc(F)cc2)CC1 | 1.24 | 0.05 | 4.55
O=C(Cc1ccccc1)NC(CCN1CCC(O)(c2cccc(C(F)(F)F)c2)CC1)c1ccc(Cl)c(Cl)c1 (configuration not stated) | 4.97 | 1.61 | 0.53
COC(=O)c1sc2ccccc2c1NC(=O)c1ccc(C)c(C)c1 | 5.3 | 4.87 | 5.56
CCOC(=O)CCCCCNC[C@H](O)c1ccccc1 | -1.32 | -0.8 | -2.14
Cc1cccc2nc(-c3ccc(-c4cccc(CN5CC(C)OC(C)C5)c4)s3)[nH]c12 (configuration not stated) | 7.69 | 6.31 | 4.91
COc1ccc(C(=O)C2CC2CN(C)CCC(O)c2ccc(Cl)c(Cl)c2)cc1 (configuration not stated) | 1.1 | 1.11 | 4.55

SMILES | inhibition [1] [%] | inhibition [2] [%] | inhibition [3] [%]
COc1cc(C(=O)NC2CCc3ccccc32)cc(Cl)c1OC (configuration not stated) | -4.04 | -0.96 | -0.41
COc1ccc(C2C(C(=O)Nc3cc(OC)c(OC)c(OC)c3)c3cc(OC)c(OC)cc3C(=O)N2C)cc1 (configuration not stated) | 1.9 | 1.7 | 2.37
CC(C)CC1c2[nH]c3ccccc3c(=O)c2CN1C(=O)OC(C)(C)C (configuration not stated) | 2.72 | 2.68 | 1.8
OC(CNC1CCCCC1)Cn1c2ccc(I)cc2c2cc(I)ccc21 (configuration not stated) | 0.77 | 1.51 | 1.17
Cn1cncc1C(=O)Nc1cccc(-c2ccc(-c3nc4cc(F)ccc4[nH]3)s2)c1 | 3.18 | 3.3 | -0.1
Nc1nonc1-c1nc2c(-c3cccc(Cl)c3)nccc2n1CCCNC(=O)Cc1ccc(Cl)cc1 | 0.7 | 0.77 | 0.42
COc1ccc(-c2cccc(NC(=O)c3ccc(F)cc3)c2)cc1CN1CCCN(C)CC1 | 11.2 | 9.38 | 7.43
CC(=O)c1cccc2[nH]c(C(=O)NC3CCC(CCN4CCc5ccc(C#N)cc5C4)CC3)cc12 (configuration not stated) | 4.5 | 4.09 | 2.51
Clc1ccc(-c2ccc(CNCCCN3CCCC3)cc2)cc1 | 4.04 | 3.04 | 3.65
CC(C)Nc1cc(C(=O)N[C@@H](Cc2ccccc2)[C@H](O)CNC2CCCCC2)cc(N2CCCCS2(=O)=O)c1 | 0.23 | 3.37 | 7.2
COc1ccc(NC(=O)[C@H](Cc2ccccc2)Nc2cc(C)nc(NCC3CCCCC3)n2)cc1 | 1.62 | 2.59 | 0.65
Cn1c(Nc2cc(C(C)(C)C)on2)nc2cc(Nc3ccnc(Nc4cccc(S(=O)(=O)N5CCOCC5)c4)n3)ccc21 | 5.63 | 2.67 | -0.88
Cc1ccc2[nH]c3c(NCCCN4CCOCC4)ncnc3c2c1 | 7.43 | -2.37 | 0.92
COC(=O)c1c(C#N)c(OC)cc(O)c1CSC[C@@H](CN1CCCCC1)Nc1nc(-c2ccc([N+](=O)[O-])cc2)cs1 | -0.16 | -0.29 | 0.57
O=C(N[C@@H](Cc1ccccc1)C(=O)NC1CCCc2ccccc21)c1ccc(O)c(-c2ccc(Cl)c(Cl)c2)c1 (some centres not stated) | 0.59 | 0.41 | -0.1
c1ccc2c(CNc3nc(NCC4CCCCC4)nc4[nH]cnc34)cccc2c1 | 4.27 | 5.29 | 2.36
CC(C)C[C@@H](/C=N/N1CCOC1=O)NC(=O)[C@H](CC(C)C)NC(=O)c1ccc(F)cc1 | 7.39 | 11.5 | 6.1
CCn1c(-c2nonc2N)nc2c(-c3cccc(Cl)c3)ncc(OCCCNCCc3c[nH]cn3)c21 | 4.7 | 4.78 | 3.45
CCC(NCc1ccc(-c2cncc(C(=O)NCC(C)C)c2)cc1)c1ccccc1 (configuration not stated) | 7.89 | 7.18 | 8.76
COc1ccccc1CCNc1ncnc2c1[nH]c1ccc(F)cc12 | 4.25 | 12.9 | 10.1
Cc1cc(F)ccc1-c1nc(NCC(O)CNCCc2ccccc2)nc2c1ccc(=O)n2-c1c(F)cccc1F (configuration not stated) | 5.26 | 4.59 | 6.47
O=C(/C=C/c1ccc(Cl)cc1)NCCCCCN1CCC(C(=O)Nc2ccc(Cl)c(Cl)c2)CC1 | -0.38 | -2.11 | -0.64
Cc1cccc2nc(-c3ccc(-c4cccc(NC(=O)c5ccncc5)c4)cc3)[nH]c12 | 0.03 | -0.47 | 1.08
